NPSR antagonist: neuropeptide S receptor (human) antagonism, cAMP; Q6W5P4; CHO-NPSR cells, cAMP TR-FRET, antagonist mode; Potency, µM (top dose mostly 38.3 µM), inactives show top-dose activity change, negative = inhibition, hits mostly inhibitors; actives 1% (n = 220,000); AID 1461; further: potency means the concentration at half of the fitted maximal effect; on the % scale 0 is the no-effect control and ±100 the full control effect; nearly all actives have a fitted effect of over 50% in size
Target sequence (Q6W5P4 whole entry, looked up): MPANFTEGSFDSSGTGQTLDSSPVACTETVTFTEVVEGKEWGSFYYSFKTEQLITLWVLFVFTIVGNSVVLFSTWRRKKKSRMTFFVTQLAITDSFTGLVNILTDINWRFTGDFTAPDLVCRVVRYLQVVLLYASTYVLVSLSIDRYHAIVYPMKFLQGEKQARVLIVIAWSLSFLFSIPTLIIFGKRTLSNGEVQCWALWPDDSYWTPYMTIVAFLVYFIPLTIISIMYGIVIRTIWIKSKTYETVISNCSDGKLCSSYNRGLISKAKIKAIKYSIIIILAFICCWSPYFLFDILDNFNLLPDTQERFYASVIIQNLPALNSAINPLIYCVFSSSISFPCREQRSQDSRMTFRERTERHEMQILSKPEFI
IL2 activator: activates IL-2 in a cell-based reporter assay. actives 0.065% (n = 360,000). activation, % (series mostly up to about 46 µM). IL-2 activation reporter assay, cell-based qHTS; stimulated with anti-CD3/CD4/CD28 beads; in transgenic mouse T cells; in the data active means activation above about 50%; inconclusive means mostly about 30% to 49%; further: 0% is about no effect
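Using fluorescent plate cytometry, EGFP and DsRed are detected in transgenic mouse T cells stimulated 18 h at 37 degrees C with antibody-coated beads after 60 min compound pretreatment.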
ClpP mod: qHTS Assay for Activators of ClpP | purified B. subtilis ClpP, FRET peptide cleavage, 20 min | Potency, µM (highest dose often 57.5 µM), for the others: at the highest dose activity change, negative = active | actives 1.9% (n = 340,000) | AID 651965, 2013; active means well fitted falling curve with a large enough effect; inconclusive means small, poorly fitted or top-dose-only effect; inactive means no such curve, though single readings can be large or run the other way; further: potency means the concentration at half of the fitted maximal effect; the source files actives as falling curves though it sought activators and does not explain the sign; nearly all actives have a fitted effect of over 65% in size
Target sequence (P80244 whole entry, looked up): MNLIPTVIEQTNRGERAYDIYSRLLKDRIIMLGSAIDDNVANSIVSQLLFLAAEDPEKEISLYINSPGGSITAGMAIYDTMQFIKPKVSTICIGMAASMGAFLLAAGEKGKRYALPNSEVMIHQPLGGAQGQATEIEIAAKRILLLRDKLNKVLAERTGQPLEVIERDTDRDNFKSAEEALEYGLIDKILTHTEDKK
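FRET quenching reversal measured ClpP activation: 10 microg/mL B. subtilis ClpP at pH 8 with the FRET-FV decapeptide, read at 430 nm after 320 nm excitation. The 20-min minus 0-min signal was scaled between DMSO/no-enzyme wells and ADEP (5.8 microM final).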
PKM2 act: increases activity of human pyruvate kinase M2; AID 1631; purified PKM2, Kinase-Glo ATP luminescence, activation; response scale: 0% is enzyme alone, no compound; P14618; actives 0.34% (n = 260,000); Potency, µM (series often up to 57.5 µM), without a hit: at the top dose activation, hits mostly activators; further: potency means the concentration at half of the fitted maximal effect; on the % scale 0 is the no-effect control and ±100 the full control effect; nearly all actives have a fitted effect of over 55% in size
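Purified hPK-M2 (>95% pure) converted ADP (0.1 mM final) to ATP with 0.5 mM PEP in 50 mM imidazole pH7.2, KCl, MgCl2, Tween 20, BSA; 1 h at room temperature. ATP detected by Kinase-Glo luminescence.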
Active calls of the source: *; ? = inconclusive; nt = no result shown; [ ] = dose if it differs, or a comment. Most compounds without a hit are left out; they make up all but 2% or so of the library. Unless noted, the call rests on the fitted dose curve; in most records, active means well fitted curve in the direction sought with a large enough effect; inconclusive means small, poorly fitted or top-dose-only effect, or another doubt; inactive means no such curve, though single readings can be large; an effect the other way counts as inactive or inconclusive.

SMILES	NPSR antagonist	IL2 activator	ClpP mod	PKM2 act
O=[N+]([O-])c1ccc(NCCCNS(=O)(=O)c2ccc(Cl)cc2)c(Cl)c1	-29%[46.1 µM]	-4	1%	14µM*
Cc1cccc(C(=O)N2CCN(S(=O)(=O)c3ccc4c(c3)OCCCO4)CC2)c1[N+](=O)[O-]	nt	-4	1%	-1%
Cc1ccc2c(c1)-c1[nH]c(=S)ncc1CS2	-6%	2	4%	-1%
CCCCn1nc2cc(C(=O)NCc3ccc(OC(F)(F)F)cc3)ccc2c1OC	-12%[46.1 µM]	1	5%	3%
c1csc(CSc2nnc3sc4ccccc4n23)c1	-10%[46.1 µM]	-5	-1%	16µM*
S=C(NCc1ccco1)Nc1cc(Cl)c(Cl)cc1Cl	-29%	2	-2%	-13%
O=C(COC(=O)c1ccc(NS(=O)(=O)c2cccs2)cc1O)NCc1ccccc1	-31%	-1	2%	22µM*
Cc1ccccc1Nc1nnc(SCC(=O)Nc2ccccc2[N+](=O)[O-])s1	16%	-6	32µM*	13%
COc1ccc(NC(=O)CSc2ccc3c4c(cccc24)C(=O)c2ccccc2-3)cc1	-1%[46.1 µM]	184*	0%	2%
CC(C)(C)c1ccc(S(=O)(=O)NCC(=O)Nc2ccc(-c3nc4ccccc4s3)cc2)cc1	0%[46.1 µM]	-3	5µM*	-1%
CCCOC(=O)CSc1nc(N)c(C#N)c(-c2ccco2)c1C#N	nt	1	25µM*	nt
CC(C)(C)NC(=O)C(c1ccc(O)cc1)N(C(=O)Cn1nnc(-c2ccc(F)cc2)n1)c1ccccc1F (stereo unspecified)	13µM*	1	1%	1%
Cc1c(C#N)c(N)nc2c3c(sc12)NC(=O)CC3c1ccc(Cl)cc1 (stereo unspecified)	-47%	1	16µM*	0%
COc1ccc2[nH]c3c(c2c1)CCN1C(=O)C(CC(=O)NCCN2CCOCC2)C[C@H](C(=O)N2CCOCC2)[C@@]31C (stereo partly specified)	nt	-1	1%	nt
O=C(O)c1ccc2c(c1)C(=O)N(c1ccc([N+](=O)[O-])cn1)C2=O	nt	0	-1%	-3%
O=C(CSc1nc2ccccc2n1Cc1ccccc1Cl)N/N=C/c1ccccc1C(=O)O	30%	-1	0%	25µM*
O=C(CSc1ccc(C(F)(F)F)cc1[N+](=O)[O-])Nc1ccc2ccccc2c1	-32%	1	28µM*	-2%
COc1ccccc1CNC(=O)c1nn(-c2ccc(C)cc2)c(=O)c2c1c1ccccc1n2C	4%[46.1 µM]	1	14µM*	-2%
Cn1cccc1/C=N/NC(=O)CSc1nc2ccccc2[nH]1	4%	3	1%	2%
O=C(O)c1c(Cl)c(Cl)c(Cl)c(Cl)c1C(=O)N1CCCC1	-2%[46.1 µM]	0	-1%	0%
CN(C)CCCN(Cc1ccc2c(c1)OCO2)C(=O)NC1CCCCC1	-25%	0	2%	-3%
COC(=O)c1ccc(C(=O)OC)c(NC(=O)COC(=O)C2CCCCC2)c1	-15%[46.1 µM]	0	?	-16%
CCOc1ccc(-c2oc3ccccc3c(=O)c2O)cc1OCC	nt	nt	32µM*	nt
NNC(=O)c1ccc(CSc2cccc3cccnc23)cc1	6%	0	nt	2%
CCOC(=O)c1c(-c2ccccc2)nc2ccccn12	4%[46.1 µM]	-2	-10%	2%
SMILES	NPSR antagonist	IL2 activator	ClpP mod	PKM2 act
COC(=O)[C@]12CCCCC=C1N(CCC1=CCCCC1)C(=O)[C@H](CC(=O)NCc1cccs1)C2	nt	4	-2%	nt
CC(NS(=O)(=O)c1cccc(Cl)c1)C(=O)Nc1ccc(-c2nc3ccccc3s2)cc1 (stereo unspecified)	?	1	35µM*	-3%
CCC(CC)C(=O)Nc1ccc(C)c(O)c1	-2%[46.1 µM]	-2	-3%	-1%
Cc1ccc2[nH]cc(/C=C/c3cc[n+](C)cc3)c2c1	nt	71*	nt	nt
Cc1cc(-c2cc(-c3ccccc3)on2)nc(NC2CCCC2)n1	-29%	0	2%	-2%
N=c1c(C(=O)NCc2ccccc2)cc2c(=O)n3ccccc3nc2n1CCCN1CCOCC1	-2%[46.1 µM]	0	3.2µM*	-1%
CCC(C)(C)n1nnnc1C(c1cc2cc3c(cc2[nH]c1=O)OCO3)N1CCCCC1 (stereo unspecified)	-7%[46.1 µM]	0	14µM*	-2%
COc1cc2cc(C(c3nnnn3C(C)(C)C)N3CCC(C)CC3)c(=O)[nH]c2cc1OC (stereo unspecified)	-17%[46.1 µM]	-2	13µM*	8%
CCOC(=O)c1cnc2ccc(OCC)cc2c1NCc1ccccc1OC	?	0	22µM*	1%
CCOC(=O)c1ccc(/C=C2/C=C(c3ccccc3)N(c3ccc(Cl)c(C(=O)O)c3)C2=O)cc1	13µM*	4	1%	13%
COc1ccc(-n2c(=O)c3ccccc3n(CC(=O)Nc3cccc(OC)c3)c2=O)cc1	-7%	1	-2%	4%
CN(Cc1ccccc1)C(=O)CN(Cc1ccccc1)S(C)(=O)=O	-7%[46.1 µM]	0	0%	1%
FC(F)(F)c1cc(-c2cccs2)nc(-n2cc(Br)cn2)n1	-5%[46.1 µM]	0	32µM*	-5%
CC(=O)c1cc(CC=C(C)C)c(O)c(CC=C(C)C)c1O	-19%[46.1 µM]	1	28µM*	0%
CCCN(CC(=O)Nc1ccc(Cl)cc1Cl)C(=O)/C=C/c1cc(OC)ccc1OC	-1%[46.1 µM]	1	16µM*	23%
Nc1nc(N)c2c(ccc3nccc32)[nH]1	-19%	-2	4%	-3%
c1coc(C2Nc3ccccc3-c3nc4ccccc4n32)c1 (stereo unspecified)	?	2	2.8µM*	-9%
Cc1cc(N2CCCCC2)nc2ccc(NC(=O)CCC(=O)NCCC(C)C)cc12	-10%[46.1 µM]	-2	16µM*	-4%
CC(=O)Nc1cc2c3ccccc3ccc2c2ccccc12	nt	0	32µM*	nt
CC(=O)Nc1ccc(Nc2nc(C)nc3c2oc2ccccc23)cc1	-7%[46.1 µM]	1	14%	-5%
O=C(COc1ccccc1)NNc1c2ccccc2nc2ccccc12	10µM*	1	14%	20%
CCN1CCN(c2nc(NCCO)c3ccccc3n2)CC1	nt	0	4%	0%
Cc1ccc(S(=O)(=O)c2c(N)n(CC3CCOC3)c3nc4ccccc4nc23)cc1 (stereo unspecified)	?	-1	13µM*	4%
COc1ccccc1OCCN1CSC(=S)N(C)C1	3.2µM*	-2	1%	0%
O=C(O)C(c1ccccc1)C1(O)CCC1 (stereo unspecified)	nt	-1	nt	nt
CSc1ccc(CNCC(O)c2ccccc2)cc1 (stereo unspecified)	1%	1	nt	1%
O=C(OC1CCCCC1)c1cc2ccccc2oc1=O	nt	0	nt	nt
O=C(CC[C@H]1O[C@@H](n2cnc3c(NC(=O)c4ccccc4)ncnc32)[C@H](O)[C@@H]1O)N[C@@H](CO)Cc1c[nH]c2ccccc12	nt	1	-2%	nt

Compound activity deposited in PubChem BioAssay by National Center for Advancing Translational Sciences (NCATS).
